This note sets out measurements from ChEMBL document CHEMBL3988442, “University of Dundee, Small-Polar-MMV Screening Library” (2021).

In this test the test system is Trypanosoma brucei. The test is described as follows: Trypanosoma brucei 72 hour study. Type of test: functional, organism-based. The arrangement: scale not given: in the data most compounds retested in dose-response had high values.

About 960 (1.5%) of roughly 66,000 compounds showed an effect of 50% or more. This is one part of a sample in which strong results are shown more often than they occur.

On to `CCC(C(=O)NCCc1ccn(-c2ccccc2)n1)N1CCCC1=O` (configuration not stated), for which, where the note is “30 µM, 30.03 µM”, the “Percent Effect” value was -6.42%.
`O=C(O)C(F)(F)F.c1csc(CN2C[C@H](OCC3CCOCC3)[C@H]3COC[C@H]32)n1`: where the note is “30.3 µM, […]”, the “Percent Effect” value is listed as -15.06%.
For the molecule `CS(=O)(=O)N1CC[C@H]2OCC[C@@]2(C(=O)NCCc2ccccn2)C1.O=C(O)C(F)(F)F`, the “Percent Effect” value (30.3 µM, […]) is on record as -43.43%.
For `CC(C)(C)n1ncc(NCC(O)c2ccc(F)c(F)c2)c(Cl)c1=O` (configuration not stated), the “Percent Effect” value (30 µM, 30.03 µM) is recorded as -7.617%.
Regarding `CN(Cc1ccccn1)C(=O)[C@H]1CO[C@H]2CCN(CC3CC3)C[C@H]2C1.O=C(O)C(F)(F)F.O=C(O)C(F)(F)F`, under “30.3 µM, […]”, the “Percent Effect” value is given as -96.69%.
On to `CNc1ncccc1C(=O)N1CCc2c(nc(N)[nH]c2=O)C1`, for which the “Percent Effect” value (30 µM, 30.03 µM) is -10.23%.
On to `O=C(O)C(F)(F)F.O=C(O)C(F)(F)F.c1cncc(CN2CCc3c(nnn3CC3CC3)C2COCC2CC2)c1` (configuration not stated), for which the “Percent Effect” value (30 µM, 30.03 µM) is reported as 26.56%.
Take `O=C(Nc1ccccc1)C1=CC2(CCNCC2)c2ccccc21`: under “30.3 µM, […]”, the “Percent Effect” value is on record as 93.57%.
On to `O=C(C1=CC2(CCNCC2)c2ccccc21)N1CCCC1`, for which the “Percent Effect” value (30 µM, 30.03 µM) is on record as -13.07%.
For `CC(=O)N1CCC2(C=C(C(=O)NC3CC3)c3ccccc32)CC1`, under “30.3 µM, […]”, the “Percent Effect” value is reported as 3.653%.
Still for that read-out and setting: with `CC(=O)N1CCCC(c2ccc(Br)cn2)C1` (configuration not stated) the figure was 11.45%.
The same measure, in the same setting: for `CC(=O)N1CCCC(c2ccccn2)C1` (configuration not stated) the value was -37.51%; for `CC(=O)N1CCCC(c2ccc(Cc3ccccc3)cn2)C1` (configuration not stated), 98.95%; for `CS(=O)(=O)Cc1nc(CN2CCc3ccccc3CC2)cs1`, 3.123%.
As for `CC1(C)CN(Cc2csc(CS(C)(=O)=O)n2)Cc2ccccc21`, under “30.3 µM, […]”, the “Percent Effect” value is recorded as 100.6%.
Take `CS(=O)(=O)Cc1nc(CN2CCOc3ccccc3C2)cs1`: the “Percent Effect” value (30.3 µM, […]) was found to be 7.732%.
For the molecule `CCc1noc(CN(C)CC(c2cccs2)N2CCOCC2)n1` (configuration not stated), where the note is “30.3 µM, […]”, the “Percent Effect” value is -14.32%.
On the same count and under the same terms, for `O=C1CC[C@]2(CC[C@@H](NC(=O)NCc3ccccc3)CC2)N1` the value was -21.31%.
As for `CCc1cccc(N2CCC(NC(=O)C3CCOCC3)CC2)c1`, the “Percent Effect” value is recorded as -25.13% (10 µM) and -1.63% (30.3 µM, […]).
For `CC(C)C[C@@H]1N[C@H](C(=O)NC2CCOCC2)Cc2c[nH]c3cccc1c23`, the “Percent Effect” value (30.3 µM, […]) turned out to be 74.51%.
Same read-out and setting: for `CC(C)C[C@@H]1N[C@H](C(=O)NCC2CC2)Cc2c[nH]c3cccc1c23` the value was 62.49%.
`O=C(NC1CCOCC1)C1CC(=O)N(Cc2ccccn2)C1` (configuration not stated): the “Percent Effect” value (30 µM, 30.03 µM) was 11.72%.
For the molecule `COC(=O)[C@@H]1Cc2c[nH]c3cccc(c23)[C@H](CC(C)C)N1`, the “Percent Effect” value (30.3 µM, […]) amounted to 0.4079%.
As to `CC(C)C[C@@H]1N[C@H](C(=O)NC(C)C)Cc2c[nH]c3cccc1c23`, for the setting “30.3 µM, […]”, the “Percent Effect” value is reported as 19.91%.
For `Cc1cnn(C2CCCN(C(=O)Cc3ccc(C#N)cc3)C2)c1` (configuration not stated), the “Percent Effect” value was -12.45% (10 µM) and -6.124% (30.3 µM, […]).
Turning to `CC(C)=CCN1C(=O)[C@H]2CC[C@@H]1CN(c1ncccc1F)C2`, the “Percent Effect” value (30 µM, 30.03 µM) is reported as -6.371%.
On the same count and under the same terms, with `Cc1cc(=O)n(CCNS(=O)(=O)c2cccc(C(F)(F)F)c2)cn1` the figure was -14.9%.
Consider `O=C(O)C(F)(F)F.O=C(O)C(F)(F)F.c1cncc(-c2ccc3c(c2)CCC32CCN(Cc3ccco3)CC2)c1`, for which the “Percent Effect” value (30.3 µM, […]) was found to be 53.48%.
Regarding `CN(C)CC(=O)N1CCC2(CCc3cc(-c4cccnc4)ccc32)CC1.O=C(O)C(F)(F)F.O=C(O)C(F)(F)F`, the “Percent Effect” value (30.3 µM, […]) is recorded as 1.858%.
On the same count and under the same terms, with `O=C(O)C(F)(F)F.O=C(O)C(F)(F)F.c1cncc(-c2ccc3c(c2)CCC32CCN(Cc3nccs3)CC2)c1` the figure was 13.64%.
Still for that read-out and setting: with `CNC(=O)CN1CC[C@H]2CN(C(=O)c3cccc(C)c3)C[C@H]2C1.O=C(O)C(F)(F)F` the figure was -49.02%; with `CC[C@@H](C)[C@@H](N)C(=O)Nc1cccc(-c2cnc(N(C)CCO)nc2)c1`, -10.78%; with `CC[C@@H](C)[C@@H](N)C(=O)Nc1cccc(-c2cnc(N(C)C)nc2)c1`, 97.6%.
For `CC[C@H](C)[C@H](N)C(=O)Nc1nc(-c2cnc(N(C)C)nc2)cs1`, under “30.3 µM, […]”, the “Percent Effect” value amounted to 53.79%.
Same read-out and setting: with `CC[C@@H](C)[C@@H](N)C(=O)Nc1cccc(-c2cnc(N)nc2)c1` the figure was -21.58%; with `CC[C@H](C)[C@H](N)C(=O)Nc1nc(-c2cnc(N(C)CCO)nc2)cs1`, -2.058%.
On the same count and under the same terms, with `CC[C@H](C)[C@H](N)C(=O)Nc1nc(-c2cnc(N3CCOCC3)nc2)cs1` the figure was 13.61%; with `COc1ccc(N(c2ccccc2)c2ccc(C(=O)O)s2)cc1`, -3.945%; with `O=C(O)CC(O)(CC(=O)O)C(=O)O.OCCN(Cc1ccncc1)CC1(c2ccc(Cl)cc2)CC1`, -34.12%.
As for `Cn1cnc2c1C(COCC1CCOCC1)CN(C1CCOCC1)C2.O=C(O)C(F)(F)F.O=C(O)C(F)(F)F` (configuration not stated), where the note is “30 µM, 30.03 µM”, the “Percent Effect” value is 15.95%.
As to `Cl.c1cnc2c(c1)cc([C@H]1CCCO1)n2CCN1CCCC1`, the “Percent Effect” value (30.3 µM, […]) was found to be 24.71%.
As for `Cn1cccc1C(=O)N1CCC2(CCCN2Cc2ccccc2)CC1.O=C(O)C(F)(F)F`, the “Percent Effect” value (30 µM, 30.03 µM) worked out at 11.3%.
Regarding `CCn1nc(C)c2nnn(CC(=O)Nc3cccc(Cl)c3)c(=O)c21`, under “30 µM, 30.03 µM”, the “Percent Effect” value amounted to 35.21%.
On to `Cc1nn(C)c2c(=O)n(CC(=O)Nc3cc(Cl)cc(Cl)c3)nnc12`, for which the “Percent Effect” value (30 µM, 30.03 µM) turned out to be 63.83%.
For the molecule `CCn1nc(C)c2nnn(CC(=O)Nc3ccccc3)c(=O)c21`, the “Percent Effect” value (30.3 µM, […]) is -5.47%.
